Shown are actives, neighbours in structure and some others; about 19% of the full set was active somewhere.
DT40 TDP1 CPT: growth inhibition of DT40 Tdp1-/-;hTDP1 cells with camptothecin (screen for TDP1 inhibitors) | chicken DT40 Tdp1-/-;hTDP1 cells + 20 nM CPT, ATP luminescence, 48 h | Potency, µM (highest dose often 46.2 µM), for the others: at the top dose activity change, negative = growth inhibition, most hits filed as inhibitors | 420,000 compounds, 12% hits | AID 686979; note: nearly all actives have a fitted effect of over 55% in size
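Chicken DT40 Tdp1-/- cells complemented with human TDP1, 400 cells/well, exposed to compounds plus 20 nM camptothecin for at least 48 h at 37 C; viability read as ATP content by CellTiter-Glo luminescence.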
HT1080 IDH1KD tx: HT-1080 IDH1 knockdown cell toxicity (counter line); HT-1080 IDH1 knockdown viability, ATP luminescence, 48 h; Potency, µM (doses to about 46.1 µM), for inactives: top-dose activity, negative = toxicity, usual class: cytotoxic; 360,000 compounds, 2% hits;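 note: 0% = DMSO wells and -100% = cell-free medium wells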
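IDH1KD HT-1080 cells, 750/well, RPMI + 5% FBS; compound pinned after 2 h settling; 48 h, 37 °C; CellTiter-Glo luminescence; % activity normalised to DMSO and no-cell wells; curves fitted, classed by r2 and efficacy.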
HT1080NT lethal: kills 2HG-producing HT-1080-NT fibrosarcoma cells | HT-1080-NT fibrosarcoma viability, CellTiter-Glo ATP luminescence, 48 h | Potency, µM (highest dose often 46.1 µM), for the others: top-dose activity, negative = less viability, hits mostly cytotoxic | 360,000 compounds, 1.6% hits | AID 686970;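 note: NT is the 2HG producing partner of a matched IDH1 knockdown line; 0% = DMSO-treated cells and -100% = media-only wells without cells; nearly all actives have a fitted effect of over 55% in size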
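A 48-hour cytotoxicity screen used HT-1080-NT cells plated 2 hours before compound delivery. ATP-based CellTiter-Glo luminescence measured viability, normalized to DMSO and no-cell controls.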
KB-V1 cytotox: kills drug-selected multidrug resistant KB-V1 cells | 400,000 compounds, 3.4% hits | Potency, µM (top dose mostly 46.1 µM), hits mostly cytotoxic | KB-V1 MDR cells viability, CellTiter-Glo, 72 h | AID 1347076; note: nearly all actives have a fitted effect of over 60% in size
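Following 72 h at 37 degrees C with compound, KB-V1 cell viability was read by CellTiter-Glo luminescence, medium being phenol-red-free DMEM plus 10% FBS; concentration-response parameters came from normalized, curve-fitted qHTS data.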
KB-3-1 tox: KB-3-1 parental cell cytotoxicity; KB-3-1 viability, CellTiter-Glo ATP luminescence, 72 h; 400,000 compounds, 1.4% hits; Potency, µM (doses to about 46.1 µM), usual class: cytotoxic; note: nearly all actives have a fitted effect of over 60% in size
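Screening of KB-3-1 cells (DMEM, 10% FBS, phenol-red free) ran from lowest to highest compound concentration; after 72 h at 37 °C viability was read luminescently and curves fitted.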
TDP1 cell noCPT: qHTS for Inhibitors of human tyrosyl-DNA phosphodiesterase 1 (TDP1): qHTS in cells in absence of CPT. DT40 Tdp1-/- hTDP1 cells, no CPT, ATP luminescence, 48 h. 420,000 compounds, 15% hits. AID 686978, 2013. Potency, µM (series often up to 46.2 µM), inactives show at the top dose activity change, negative = growth inhibition, most hits filed as inhibitors; note: nearly all actives have a fitted effect of over 55% in size
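Compound effects on proliferation are scored in DT40 Tdp1-/-;hTDP1 cells in the absence of CPT. ATP levels (CellTiter-Glo luminescence) are recorded after a ≥48 hr, 37 °C incubation.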
The depositor's hits bear a star; i = inactive; ? = inconclusive; . = no result shown. Calls come from the whole dose curve; as a rule, active = well fitted curve in the direction sought with a large enough effect; inconclusive = small, poorly fitted or top-dose-only effect, or another doubt; inactive = no such curve, though single readings can be large; an effect the other way counts as inactive or inconclusive. Unless noted, % is set by controls: 0 for no effect and ±100 for the full control effect; potency is the fitted concentration of half-maximal effect.

SMILES	DT40 TDP1 CPT	HT1080 IDH1KD tx	HT1080NT lethal	KB-V1 cytotox	KB-3-1 tox	TDP1 cell noCPT
O=C(NC1CCCCC1)C(=O)c1c[nH]c2ccccc12	-28%	-1%	15%	?	i	?
Cc1ccc(NC(=S)NC2CCCCC2)cc1S(=O)(=O)N(C)C	?	-16%	2%	i	i	?
COc1ccc(NC(=O)c2nc[nH]c2C(=O)N(C)CCO)cc1	-14%	11%	-1%	i	i	3%
CS(=O)(=O)Nc1cccc(NC(=O)c2ccc(-c3ccc(F)c(F)c3)c3ccoc23)c1	?	0%	?	?	i	?
COc1ccccc1OCC(=O)Nc1nc(-c2ccc(S(=O)(=O)N3CCOCC3)cc2)cs1	21µM*	-8%	-1%	i	i	13µM*
S=C(NCc1ccco1)N/N=C/c1ccncc1	0%	10%	9%	i	i	-3%
CSc1ccc(COC(=O)c2cc([N+](=O)[O-])ccc2N2CCOCC2)cc1	0.041µM*	0.18µM*	?	0.41µM*	0.15µM*	0.026µM*
COc1cccc(OCCNC(=O)c2cc(OC)c(OC)c(OC)c2)c1	?	-5%	-5%	i	i	13µM*
Cc1noc(C)c1-c1cc(NCc2ccccc2)ncn1	?	.	.	.	.	23µM*
C=CCc1cc(Cl)ccc1OCCCNC(C)CC (stereo not given)	16µM*	?	?	13µM*	?	15µM*
O=C(CSc1nnc(-c2ccc(F)cc2)o1)N1CCCc2ccccc21	?	.	.	i	i	18µM*
C/C(=C\CO)CCC(C)CCCC(C)CCCC(C)C (stereo not given)	-3%	.	.	.	.	-10%
CC(C)c1ccc(C(C)NCCS(=O)(=O)c2ccc(Cl)cc2)cc1 (stereo not given)	21µM*	-29%	-17%	?	i	12µM*
COc1cc(C(=O)NC(=S)Nc2ccccc2N2CCOCC2)cc(OC)c1OC	18µM*	-26%	-29%	?	i	12µM*
CC(=O)SCC(CC(=O)c1ccc(C)cc1)C(=O)O (stereo not given)	8%	.	.	.	.	-1%
COc1cccc(-c2ncc3ccccc3c2COC(=O)c2cccc(Br)c2)c1	?	-5%	-16%	i	i	?
Cc1cc(=O)n2c(C(=O)Nc3ccc(C(=O)OC(C)C)cc3)c(C(=O)Nc3ccccc3)sc2n1	?	-23%	?	i	i	15µM*
COC(=O)[C@]1(CC(C)C)N[C@H](c2ccc(-c3ccccc3)cc2)[C@@H]2C(=O)N(C)C(=O)[C@@H]21	?	13%	?	i	i	?
COc1cc(C(=O)Nc2cccc3cccnc23)cc(OC)c1OC	?	-12%	-5%	?	i	26µM*
COc1ccc(C)c2sc(N(CCN(C)C)C(=O)c3ccc(S(=O)(=O)N(C)c4ccccc4)cc3)nc12	-19%	8%	0%	i	i	?
COC(=O)[C@@]12CCCCN1[C@H](c1ccc(SC3CCCCC3)c(OC)c1)[C@@H]1C(=O)N(C)C(=O)[C@@H]12	?	?	-22%	i	i	?
O=S(=O)(NCCc1csc(-c2cccnc2)n1)c1cccs1	?	-10%	3%	i	i	?
